From PubChem BioAssay (NCI)
About 79,000 compounds went through this panel and 15% of them were active in at least one assay; those are over-represented in the sample as a whole. Unmarked numbers belong to inactive results. Active and inactive are the calls of the source. Cut-off read from the data, not from the text of the source: active = growth inhibition above about 70%; inactive = the rest. Where a SMILES comes first, the peptide text is derived from it. [ ]: non-standard residue; d: D form. The star is where a group is joined. Cbz = O=C(OCc1ccccc1)*; Nva = CCC[CH](N)C(=O)O

Tests used:
[1] = NCI Yeast Anticancer Drug Screen. Data for the rad50 strain (AID 155);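 note: 0% = growth of vehicle-only cultures of the same strain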; details: S. cerevisiae rad50 strain growth inhibition; at 50.0 µM; hits give high values
In short: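 Genetically altered yeast (DNA repair pathway); compound treatment; growth inhibition vs vehicle ctrl.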

[2] = NCI Yeast Anticancer Drug Screen. Data for the mec2-1 strain (AID 157); details: S. cerevisiae mec2-1 strain, at 50.0 µM, hits give high values
In short: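 Test agents were screened against the mec2-1 yeast strain, with defined DNA repair or cell cycle alteration. Growth was scored as inhibition against vehicle-only controls.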

[3] = NCI Yeast Anticancer Drug Screen. Data for the sgs1 mgt1 strain (AID 161);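 note: 0% = growth of cultures given vehicle only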; details: S. cerevisiae sgs1 mgt1 strain, at 50.0 µM, hits give high values
In short: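 Genetically altered yeast, compound exposure, growth inhibition relative to vehicle.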

[4] = NCI Yeast Anticancer Drug Screen. Data for the cln2 rad14 strain (AID 165);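 note: 0% = growth equal to vehicle treated cultures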; details: S. cerevisiae cln2 rad14 strain, at 50.0 µM, hits give high values
In short: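 Growth of compound-exposed yeast (cln2 rad14 genotype) measured and expressed as inhibition relative to vehicle.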

[5] = NCI Yeast Anticancer Drug Screen. Data for the bub3 strain (AID 167); details: S. cerevisiae bub3 mutant strain, at 50.0 µM, hits give high values
In short: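 Yeast carrying a defined mutation is treated with each compound, and growth is compared with that of vehicle-exposed cells to give inhibition.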

[6] = NCI Yeast Anticancer Drug Screen. Data for the mlh1 rad18 strain (AID 175); details: S. cerevisiae mlh1 rad18 strain growth inhibition; at 50.0 µM; hits give high values
In short: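 In this whole-cell yeast screen, a strain with altered DNA damage repair is challenged with compound, and its growth is measured against matched vehicle-treated controls.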

Compound | growth inhibition [1] | growth inhibition [2] | growth inhibition [3] | growth inhibition [4] | growth inhibition [5] | growth inhibition [6]
CC(C)(CC(O)C#N)/[N+]([O-])=[N+](\[O-])C(C)(C)CC(O)C#N (stereo not given) | 3.75% | 5.15% | 34.1% | -4.15% | 13.2% | -27.8%
CN(C)C1Cc2ccccc2C1OC(=O)c1ccccc1 (stereo not given) | 27% | 20.2% | 11% | 22.1% | 14.6% | 37.1%
O=C(CCCC(=O)N/N=C/c1cc(Cl)ccc1[N+](=O)[O-])N/N=C\c1cc(Cl)ccc1[N+](=O)[O-] | 20.7% | 12.1% | 11.1% | 10.7% | -1.9% | 7%
CCCC(NC(=O)OCc1ccccc1)C(=O)NC(CCSC)C(=O)O (stereo not given) (Cbz-[Nva]-Met-OH; configuration not given here) | -54.6% | -1.6% | -4.65% | 11.5% | -0.85% | -5.95%
C[n+]1ccc(CCC(=O)Nc2ccccc2)cc1 | 3.65% | 24.3% | -4.35% | 0.3% | 25.6% | 3%
COC(=O)/C(C#N)=C\n1c(=S)[nH]c2ccccc21 | -14.2% | 2.55% | -16.4% | 17.4% | -4.9% | -8.35%
O=[N+]([O-])c1cc(Br)cc2c1nc(NCCO)c1ccccc12 | 90.8% (active) | 79.5% (active) | 96.8% (active) | 88.2% (active) | 86.8% (active) | 97% (active)
CCC(C)(C)c1ccccc1 | 13.2% | 6% | 20% | 10.9% | 8.95% | 15.3%
CCCCCCC(O)CCCCCCCCCCC(=O)OC (stereo not given) | 33.1% | 4.5% | 20.6% | -26.4% | 12.8% | 33.8%
Nc1scc[n+]1CCC(=O)[O-] | -10.1% | 0.75% | 3.4% | -13.2% | -2.75% | -15.8%
C=CCn1c(=O)n(CC=C)c(=O)n(CC=C)c1=O | 7.4% | 14.3% | -5.35% | -26.6% | -10.3% | -10.8%
Nc1ncnc2c1c1cncnc1n2C1OC(CO)C(O)C1O (stereo not given) | 9.55% | -4.75% | -9.55% | 16.1% | 7.45% | 17.1%
COc1cc(C2C3=C(N=C4SC(C(C)=O)=C(C)N42)c2ccccc2CC3)cc(OC)c1OC (stereo not given) | -30.4% | -48.6% | -22.2% | 3.2% | -35.7% | -17.8%
c1ccc2c(c1)CNNC2 | 11.3% | -4.4% | -5.55% | 11.3% | 15.8% | -8.1%
CCC(CC)(SC(C)C(N)=O)C(C)=O (stereo not given) | 0.35% | 7.4% | -16.3% | -11.3% | 5.75% | 0.6%
Nc1nc(N)c2ncn(Cc3c(Cl)cccc3Cl)c2n1 | -3.75% | -3.95% | 1.9% | 6.8% | 4.15% | -9.65%
Cc1cccc(Cl)c1NC(=O)c1ccc(C(=O)Nc2c(C)cccc2Cl)cc1 | -3% | -17.1% | 5.25% | 4.05% | 2.6% | -12.1%
Cc1c(CCNC(=O)C(F)(F)F)ccc2c1[nH]c1ccccc12 | -3.3% | 3.05% | 11.8% | -41.4% | -2.4% | -5.95%
O=C(O)c1ccc(OS(=O)(=O)c2ccccc2)cc1 | 26.5% | 8.1% | 39.7% | 22.4% | 46.9% | 16.3%
Cc1ccc(S(=O)(=O)N2CC(O)C=Cc3ccccc32)cc1 (stereo not given) | 5.4% | -3.1% | -4.45% | 17.5% | 5.15% | 9.85%

Compound | growth inhibition [1] | growth inhibition [2] | growth inhibition [3] | growth inhibition [4] | growth inhibition [5] | growth inhibition [6]
COc1ccc(/C(C)=N/[O-])cc1CS[n+]1ccccc1 | 15.1% | 27.7% | 47.4% | -4.4% | 59.2% | 48.6%
O=C1OCC/C1=C\c1ccc(Br)cc1 | 7.2% | -10.2% | 3.3% | -29.6% | 7.5% | -1.1%
Cn1c(=O)c2c(nc(Cl)n2Cc2ccccc2)n(C)c1=O | -39.8% | 5.1% | -14.6% | 23.6% | 0.8% | 21.4%
COC(=O)CCN(C)c1ccccc1 | -4.7% | -0.55% | -3.75% | -8.15% | 3.65% | -7.5%
CC(COCc1ccccc1)C1OC(C)(C)OC(C#N)C1C (stereo not given) | -1.05% | -1.4% | -4.8% | -20.4% | 11.7% | 14.3%
C[Si]1(C)CC[Si](C)(C)OS(=O)(=O)O1 | 8.2% | -8.35% | -4.75% | -49.8% | -9.05% | 3.6%
COc1cccc(NC(=O)CC(=O)N2N=C(C)C(N=Nc3ccc(S(=O)(=O)c4ccc(N=NC5C(=O)N(C(=O)CC(=O)Nc6cccc(OC)c6)N=C5C)cc4)cc3)C2=O)c1 (stereo not given) | 27.4% | 15.8% | 8.9% | -16.4% | -2% | 29.1%
COc1cc(OC)cc(C(NC(C)=O)NC(C)=O)c1 | 5.45% | 2.55% | 7.7% | -31.2% | 1.5% | 17.1%
CC1=CC[C@@H](Br)C(C)(C)[C@]12CC[C@]1(C)O[C@@H]1C2 | 3.15% | -33.6% | -12.6% | 2.55% | -23.6% | -13.6%
CCN(CC)c1ccc2cc(-c3nc4ccccc4s3)c(=O)oc2c1 | 12.4% | -18.1% | -9.5% | -3.05% | -11.5% | 4.8%
COc1ccc(C(=O)c2c(C(=O)O)ccc3ccccc23)cc1 | 9.55% | 2.25% | 11.3% | -39.3% | 6.75% | -21.5%
CC(CN1CCCC1)OC(=O)C(c1ccccc1)C1CCCC1 (stereo not given) | 6.15% | -20.9% | 20.1% | -50.2% | -4.85% | -14.2%
Cc1cccc2c1Oc1ccccc1C2NC(=O)c1ccc([N+](=O)[O-])cc1 (stereo not given) | -19.4% | -15.4% | -34.5% | -0.9% | -23.4% | -18%
O=[N+]([O-])c1ccc(S(=O)c2ccc([N+](=O)[O-])cc2)cc1 | 24.8% | 11.6% | 5.5% | -11.1% | -1.75% | -4.75%
CCc1c2c(nc3ccc(O)cc13)-c1cc3c(c(=O)n1C2)COC(=O)[C@]3(O)CC | 33.2% | -5.5% | -5.9% | 10.6% | 7.5% | -7.25%
O=c1[nH]c2nc3ccccc3c(=O)n2/c1=C/c1ccc(Cl)cc1 | -1.6% | 18.2% | 43.4% | 29.6% | 14.1% | -17.2%
N#CCCC1C(C#N)C2CC1C1C3C=CC(C3)C21 (stereo not given) | 9.1% | 11.2% | 30.5% | 28.5% | -4.5% | 26.2%
O=c1c2ccccc2nc2sc3nc4ccccc4c(=O)n3n12 | 4% | -10.8% | -8.85% | -56% | -4.2% | -11.8%
NC1=NC(=S)CS1 | 0.95% | -3.85% | -12.3% | -42.1% | 16.7% | 9.35%
CC(C)(C)OC(=O)NC(Cc1ccc(OC(C)(C)C)cc1)C(=O)N[C@H]1CC[C@H](C(=O)O)C1 (stereo not given in full) | -6.6% | -1.25% | -8% | -7.85% | 11.2% | 10%
